A selection: hits, their analogues and other compounds. The true share with any hit is near 19%.
KB-V1 MDR tox: kills drug-selected multidrug resistant KB-V1 cells; KB-V1 MDR cells viability, CellTiter-Glo, 72 h; Potency, µM (doses to about 46.1 µM), hits mostly cytotoxic; hit rate 3.4% among 400,000; further: nearly all actives have a fitted effect of over 60% in size
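Luminescent ATP read-out (CellTiter-Glo, 10 min) measures survival of drug-selected KB-V1 MDR cells after 72 h, 37 degrees C compound exposure. Medium: phenol-red-free DMEM, 10% FBS. Values from fitted concentration-response curves.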
HT1080NT lethal: kills 2HG-producing HT-1080-NT fibrosarcoma cells; HT-1080-NT fibrosarcoma viability, CellTiter-Glo ATP luminescence, 48 h; Potency, µM (highest dose often 46.1 µM), inactives show at the top dose activity, negative = less viability, usual class: cytotoxic; hit rate 1.6% among 360,000; AID 686970;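 further: NT is the 2HG producing partner of a matched IDH1 knockdown line; 0% = DMSO-treated cells and -100% = media-only wells without cells; nearly all actives have a fitted effect of over 55% in size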
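Read-out is CellTiter-Glo luminescence after 10 minutes at room temperature, following 48 hours' compound treatment of HT-1080-NT cells (750 cells/well, RPMI, 5% FBS, 37 degrees C).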
DT40 TDP1 CPT: DT40-hTDP1 cell growth loss with CPT | chicken DT40 Tdp1-/-;hTDP1 cells + 20 nM CPT, ATP luminescence, 48 h | hit rate 12% among 420,000 | AID 686979 | Potency, µM (highest dose often 46.2 µM), for inactives: top-dose activity change, negative = growth inhibition, most hits filed as inhibitors; further: nearly all actives have a fitted effect of over 55% in size
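Chicken DT40 Tdp1-/- cells complemented with human TDP1, 400 cells/well, exposed to compounds plus 20 nM camptothecin for at least 48 h at 37 C; viability read as ATP content by CellTiter-Glo luminescence.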
DT40 TDP1 no CPT: qHTS for Inhibitors of human tyrosyl-DNA phosphodiesterase 1 (TDP1): qHTS in cells in absence of CPT; DT40 Tdp1-/- hTDP1 cells, no CPT, ATP luminescence, 48 h; hit rate 15% among 420,000; Potency, µM (doses to about 46.2 µM), for inactives: top-dose activity change, negative = growth inhibition, usual class: inhibitors; further: nearly all actives have a fitted effect of over 55% in size
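Camptothecin absent (DMSO only). Human TDP1-complemented DT40 knockout cells, 400 cells/well, 37 °C for minimum 48 hr; ATP measured via CellTiter-Glo, 30 min dark incubation, luminescence.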
KB-3-1 cytotox: kills parental KB-3-1 adenocarcinoma cells. Potency, µM (highest dose often 46.1 µM), actives largely listed as cytotoxic. KB-3-1 viability, CellTiter-Glo ATP luminescence, 72 h. AID 1347075. hit rate 1.4% among 400,000; further: nearly all actives have a fitted effect of over 60% in size
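Multi-concentration cytotoxicity screen in KB-3-1 cells grown in DMEM lacking phenol red with 10% FBS. After 72 h at 37 °C with compound, ATP-dependent luminescence was recorded.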
HT1080 IDH1KD tx: HT-1080 IDH1 knockdown cell toxicity (counter line); hit rate 2% among 360,000; Potency, µM (series often up to 46.1 µM), without a hit: at the highest dose activity, negative = toxicity, usual class: cytotoxic; AID 686971; HT-1080 IDH1 knockdown viability, ATP luminescence, 48 h;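 further: 0% = DMSO wells and -100% = cell-free medium wells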
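Using the IDH1-knockdown HT-1080 line run in the same batch and compound series as the NT line, viability after 48 h at 37 °C was determined by CellTiter-Glo luminescence and expressed as % activity.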
* hit, by the source's call; i = inactive; ? = inconclusive; nt = not tested or not shown; ! = not confirmed by another sample. The call rests on the fitted dose curve; in most records, active means well fitted curve in the direction sought with a large enough effect; inconclusive means small, poorly fitted or top-dose-only effect, or another doubt; inactive means no such curve, though single readings can be large; an effect the other way counts as inactive or inconclusive. Unless noted, on the % scale 0 is the no-effect control and ±100 the full control effect; potency means the concentration at half of the fitted maximal effect.

SMILES	KB-V1 MDR tox	HT1080NT lethal	DT40 TDP1 CPT	DT40 TDP1 no CPT	KB-3-1 cytotox	HT1080 IDH1KD tx
Cc1cccc2sc(N(CCCN(C)C)C(=O)c3ccc(Cl)s3)nc12	i	-18%	23µM*!	?	i	?
Cc1cccc(-c2cc(NC=O)c3ncc(-c4cccc(C(=O)N(C)C)c4)n3c2)c1	?	?	?	16µM*	i	0%
Cc1nccn1Cc1ccccc1	i	nt	9%	-2%	i	nt
CCN(CC)CCNC(=O)C1(O)c2cc(Br)ccc2NC(=O)N1c1c(F)cccc1F (configuration not stated)	i	3%	-6%	20%	i	-1%
Cc1c(C(=O)N2CCCC2(C)C(=O)NCC(C)C)oc2ccccc12 (configuration not stated)	i	17%	-15%	-15%	i	?
COc1ccc(N2CC(NC(=O)C3CCCC3)CC2=O)cc1OC (configuration not stated)	i	nt	-13%	-3%	i	nt
Cc1ccc(S(=O)(=O)N2CCN(C(=O)c3c(C)nn(-c4ccccc4)c3Cl)CC2)cc1	10µM*	-1%	?	?	i	20%
O=[N+]([O-])c1cccc(-c2ccc(/C=N/Nc3nc(N4CCCCC4)nc(N4CCCCC4)n3)o2)c1	?	1%	?	?	?	-1%
CN(C)CCCN(Cc1cc2cc3c(cc2[nH]c1=O)OCO3)C(=S)Nc1cccc(Cl)c1	i	15µM*	?	29µM*	i	-22%
O=C(Nc1ccc2nc(-c3ccccc3)[nH]c2c1)c1ccco1	i	-19%	?	21µM*	?	-24%
O=C(Nc1ccc2c(c1)OCCO2)c1c(Cl)cccc1Cl	i	-1%	7%	?	i	3%
CC1CCN(c2nc3c(S(=O)(=O)c4ccc(Cl)cc4)nnn3c3ccsc23)CC1	nt	nt	?	16µM*	nt	nt
CCOc1ccc(CCNC(=O)C(O)c2ccccc2)cc1 (configuration not stated)	i	6%	4%	-28%	i	0%
C=CCn1cnc2c(c1=O)c1nc3ccccc3nc1n2/N=C/c1cc(OC)c(OC)c(OC)c1	?	?	4.1µM*	3.3µM*	i	?
Nc1c(C(=O)O)ccc2c1C(=O)c1ccccc1C2=O	?	-23%	-8%	?	?	-21%
CCCCCn1c(=NC(=O)c2ccco2)c(C(=O)OCC)cc2c(=O)n3ccccc3nc21	5.2µM*!	8%	16µM*	15µM*	i	5%
CCOc1cccc(/C=N/Nc2ccc(S(=O)(=O)N(CC)CC)cn2)c1O	?	?	0.16µM*	0.58µM*	i	2.6µM*
Cc1ccc(S(=O)(=O)CCSc2nc(C)cc(C(F)(F)F)c2C#N)cc1	13µM*	?	?	?	18µM*	?
CC(C)N(CC#CCC(O)(c1ccccc1)c1ccccc1)C(C)C	13µM*	-16%	-16%	-25%	i	4%
COc1ccc(C2CC(c3ccccc3)=NN2C(=O)COC(=O)c2cccc(O)c2)cc1 (configuration not stated)	?	?	?	?	i	?
CCN(CC(=O)Nc1ccccc1OC)C(=O)CSCC(=O)Nc1ccc(OC)cc1	?	18µM*	-1%	-7%	i	?
COc1ccccc1CNC(=O)C(Cc1ccccc1)NC(=O)c1ccccc1 (configuration not stated)	i	4%	?	?	i	4%
Cc1cc(C(=O)CSc2nnnn2-c2ccc(O)cc2)c(C)n1Cc1ccc2c(c1)OCO2	15µM*	-1%	?	?	?	-5%
COc1cc(OC)cc(C(=O)Nc2cc3c(cc2N2CCCC2)n(C)c(=O)c(=O)n3C)c1	i	nt	?	?	i	nt
O=C(Cn1cnc2ccccc21)Nc1ccc2c(c1)OCCCO2	?	-15%	8.2µM*	2.3µM*	?	-12%
SMILES	KB-V1 MDR tox	HT1080NT lethal	DT40 TDP1 CPT	DT40 TDP1 no CPT	KB-3-1 cytotox	HT1080 IDH1KD tx
O=C(NCCCN1CCOCC1)c1ccc(Sc2ccc(F)cc2)c([N+](=O)[O-])c1	23µM*	3%	?	16µM*	i	2%
O=C(CCS(=O)(=O)c1ccccc1)Nc1ncc([N+](=O)[O-])s1	?	21µM*	8.2µM*	10µM*	?	16µM*
Cc1ccc(C(=O)CSc2nc(C)cc(C)c2C(N)=O)cc1	16µM*	?	?	?	i	?
C[C@H](CO)N1C[C@H](C)[C@@H](CN(C)Cc2ccc(C(=O)O)cc2)Oc2ncc(-c3ccc(C(=O)N(C)C)cc3)cc2C1=O	i	-2%	10%	-16%	i	-1%
COc1ccc(C2C(C(=O)Nc3cccnc3)=C(C)Nc3nc(-c4ccccc4)nn32)cc1OC (configuration not stated)	i	nt	-2%	-8%	i	nt
CCCn1c(CNC(=O)c2ccccc2)nc2ccccc21	23µM*	11%	-10%	-2%	i	10%
CCN1CCN(C(c2cccnc2)c2c(NC(=O)c3ccco3)sc(C)c2C)CC1 (configuration not stated)	i	-1%	16µM*	23µM*	i	0%
C(=C\c1ccccc1)/CN1CCN(C(c2ccnc3ccccc23)c2nnnn2C2CCCC2)CC1 (configuration not stated)	15µM*	-29%	?	15µM*	i	?
c1ccc(CCn2nnnc2C(c2cccs2)N2CCN(Cc3ccc4c(c3)OCO4)CC2)cc1 (configuration not stated)	i	-14%	?	23µM*	i	-27%
COc1cc(CN2C[C@@H](CO)O[C@@H](n3cnc4c(N5CCCC5)ncnc43)C2)cc(OC)c1OC	i	?	-7%	-20%	i	0%
CCOC(=O)c1ccc(-n2ccnc2)c(NC(=O)c2ccc(Cl)cc2)c1	15µM*	2%	5%	-26%	i	1%
